Screening results deposited in PubChem BioAssay by several laboratories.
Shown are actives, neighbours in structure and some others; about 2.9% of the full set was active somewhere.
Granule exo inh: lytic granule exocytosis inhibition. TALL-104 LAMP-1 surface exposure, flow cytometry; cells stimulated with thapsigargin and PMA. inhibition, % at 10 µM. 360,000 compounds, 0.66% hits. AID 651702;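 active means inhibition above about 55%, limit read from the data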
GRK2 aptamer HTS: human GRK2 inhibition via aptamer displacement; P25098; bead flow cytometry, FAM-aptamer displacement from GRK2; inhibition of aptamer binding, % at 10 µM; 330,000 compounds, 0.59% hits; AID 488847;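 active means inhibition of aptamer binding above 40%, roughly 3 SD of noise, on plates passing a quality check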;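 further: median bead fluorescence of bound FAM aptamer so fluorescent compounds give negative values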
B2AR ag: human beta-2 adrenergic receptor agonism by FAP | P07550 | response, % (concentration not given with the values) | 340,000 compounds, 0.43% hits | AID 504454 | Am2.2-beta2AR cells, FAP receptor internalization, flow cytometry;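 active means response above a set limit, near 3 SD of response in nonfluorescent compounds, cut at about 42% in these data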
Target sequence (P07550 whole entry, looked up): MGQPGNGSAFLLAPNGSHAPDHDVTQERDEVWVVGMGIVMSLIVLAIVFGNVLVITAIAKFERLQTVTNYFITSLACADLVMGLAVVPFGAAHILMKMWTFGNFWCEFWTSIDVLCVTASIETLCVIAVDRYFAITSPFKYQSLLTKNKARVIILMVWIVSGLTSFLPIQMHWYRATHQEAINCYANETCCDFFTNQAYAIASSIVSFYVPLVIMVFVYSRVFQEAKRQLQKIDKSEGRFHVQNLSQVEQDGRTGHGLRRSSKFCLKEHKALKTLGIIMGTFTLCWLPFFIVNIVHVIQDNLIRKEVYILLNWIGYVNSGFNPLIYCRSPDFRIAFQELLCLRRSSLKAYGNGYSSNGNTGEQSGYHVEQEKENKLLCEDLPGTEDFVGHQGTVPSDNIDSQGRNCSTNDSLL
PP1 inh: counter-screen for PP5 inhibitors: inhibitors of human PP1-alpha | P62136 | purified PP1alpha, OMFP fluorescence | inhibition, % at 6.7 µM | 320,000 compounds, 0.9% hits | AID 2235;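 active means inhibition above the mean inhibition of all tested compounds plus 3 SD, computed separately for each screening campaign, cut at about 15% in these data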
NadD inh: inhibitors of Staphylococcus aureus NadD. 360,000 compounds, 0.78% hits. inhibition, % at 20 µM. AID 602399. purified NadD enzyme, colorimetric absorbance read-out; in the data active means inhibition above about 26%
NadD conf: NadD (S. aureus) inhibition, single concentration confirmation. shares compounds with NadD inh. purified S. aureus NadD, colorimetric enzyme assay. inhibition, % at 20 µM. 2,000 compounds, 13% hits; in the data active means inhibition mostly above about 42%, no sharp cut-off; inactive means mostly below about 42%
Granule exo CP1: blocks lytic granule exocytosis. shares compounds with Granule exo inh. TALL-104 cells, LAMP-1 externalization, flow cytometry; stimulated with PMA plus thapsigargin. inhibition, % at 10 µM. 1,500 compounds, 11% hits; in the data active means inhibition above about 60%
Each line names hits and unclear results; the compound was inactive in the other large screens (follow-up assays come after a bar, where shown).

C=C(C)COc1ccc(-c2[nH]ncc2-c2ccccc2)c(O)c1	Granule exo inh 85.1 | Granule exo CP1 inactive
COc1cccc(-c2cnc3c(NC=O)cc(-c4ccc(N(C)C)cc4)cn23)c1	none (no result: GRK2 aptamer HTS, B2AR ag, PP1 inh)
O=C(Nc1sc2c(c1C(=O)NCc1ccco1)CCCC2)c1ccc2c(c1)OCO2	Granule exo inh 59 | Granule exo CP1 inactive
O=S(=O)(c1ccc(Br)s1)N1CCN(c2ccc(F)cc2)CC1	Granule exo inh 66.1 | Granule exo CP1 inactive
COc1cccc(-n2c(SCC(=O)Nc3cc(C)on3)nc3c([nH]c4ccccc43)c2=O)c1	none
CN(c1ccccc1C(=O)N1CCN(c2ccccc2)CC1)S(C)(=O)=O	none
COc1cccc(NC(=O)CSc2nc(O)c(C)c(=O)n2-c2ccc(C)cc2)c1	none
CCC(Sc1nc2ncccc2[nH]1)C(=O)N1CCOCC1 (centres undefined)	none
CO[C@H]1CN(C)C(=O)c2ccc(NS(=O)(=O)c3ccccc3F)cc2OC[C@H](C)NC[C@@H]1C	none (no result: GRK2 aptamer HTS, B2AR ag, PP1 inh, NadD inh)
O=C(CSc1ncnc2c1cnn2CCc1ccccc1)Nc1cccc(C(F)(F)F)c1	Granule exo inh 83 | Granule exo CP1 inactive
CCOC(=O)c1nnc(-c2ccc(C)cc2)nc1Sc1ccc(Cl)cc1	none
CCOC(=O)Cn1c(=N)n(CCOc2cccc(C)c2)c2ccccc21	none
CCCn1c(C(O)c2cccc(OC)c2)nc2ccccc21 (centres undefined)	Granule exo inh 73 (no result: GRK2 aptamer HTS, PP1 inh) | Granule exo CP1 inactive
COc1ccccc1Cc1c(-c2ccco2)nc2ccc(Cl)cn12	Granule exo inh 81.9, NadD inh 29.7 (no result: GRK2 aptamer HTS, B2AR ag, PP1 inh) | NadD conf inactive | Granule exo CP1 inactive
CCc1ccc(NC(=O)CSc2nc3ccccc3c(=O)n2CCCN2CCC(C)CC2)cc1	Granule exo inh 87 | Granule exo CP1 inactive
O=C(NC1(C(F)(F)F)N=C(c2ccccc2)NC1=O)c1ccccc1 (centres undefined)	none
COc1ccc(-c2nc3cc(C)c(Br)c(C)n3c2Cc2ccccc2C(F)(F)F)cc1OC	none (no result: GRK2 aptamer HTS, B2AR ag, PP1 inh)
O=C(Nc1ccc(S(=O)(=O)N2CCOCC2)cc1)c1ccc(Br)o1	none
Nc1nc(SCC(=O)NC2CCCCCC2)[nH]c(=O)c1-c1ccccc1	none
O=C(NCc1cccnc1)c1cc(C(=O)C2CC2)c[nH]1	none
CN(C)CCNc1nc2sc3c(c2c(=O)n1Cc1ccccc1)CCCCC3	Granule exo inh 57 (no result: GRK2 aptamer HTS, PP1 inh) | Granule exo CP1 inactive
CCOc1cc(CNC(C)(C)CO)cc(Br)c1OCc1ccc(Cl)cc1Cl	Granule exo inh 66.5 | Granule exo CP1 inactive
CC1(C(=O)NS(=O)(=O)c2ccc(Br)cc2)CCN1C(=O)Cc1ccsc1 (centres undefined)	none (no result: GRK2 aptamer HTS, B2AR ag, PP1 inh)
CCCc1ccc(S(=O)(=O)N(C)S(=O)(=O)c2ccc(F)cc2)cc1	Granule exo inh 70 | Granule exo CP1 inactive
O=C(NCC1CCCN(Cc2ccc3nonc3c2)C1)c1cccc(C(F)(F)F)c1 (centres undefined)	none
Cc1ccc2nc(-c3ccc(NC(=S)NC4CC(C)(C)NC(C)(C)C4)cc3)sc2c1	Granule exo inh 88 | Granule exo CP1 98
COc1ccc(S(=O)(=O)N2CCN(C(=O)CCSc3ccccc3)CC2)cc1	Granule exo inh 102 | Granule exo CP1 inactive
CCN(CC)CCCNC(=S)N1CCN(c2nc(-c3ccccc3)cs2)CC1	Granule exo inh 83.2 | Granule exo CP1 inactive
COc1nc(NCc2ccco2)nc(N2CCC(C)CC2)n1	Granule exo inh inconclusive
COC(=O)c1ccc(NC(=O)CCS(=O)(=O)c2ccc(C)cc2)cc1	none
C=CCNc1nc(NCc2ccc(N(C)C)cc2)c2sc(-c3ccccc3)cc2n1	Granule exo inh 75 (no result: GRK2 aptamer HTS, B2AR ag, PP1 inh) | Granule exo CP1 93
c1ccc(CN2CCCC3(CCCN(Cc4nc(COc5ccccc5)no4)C3)C2)cc1 (centres undefined)	Granule exo inh 60 | Granule exo CP1 inactive
CCCCCCNC(=O)CC(c1ccccc1)c1cc(Br)ccc1O (centres undefined)	Granule exo inh 66.3 | Granule exo CP1 inactive
CCC1(C)CC2(CCCN(CCC(O)(c3ccccc3)c3ccccc3)C2)CCO1 (centres undefined)	Granule exo inh 58 | Granule exo CP1 inactive
N#Cc1c(Nc2ccccc2Cl)s[nH]c1=O	Granule exo inh 78.5 | Granule exo CP1 94.6
C[C@H]1CN=C(N(C)C)N1CCC1CCCCC1	none
Cc1ccc(S(=O)(=O)NC(=O)C2(C)CCN2C(=O)COc2ccc(Cl)cc2)nc1 (centres undefined)	none (no result: GRK2 aptamer HTS, B2AR ag, PP1 inh)
CCn1c(-c2nonc2NC(=O)c2ccccc2)nc2ccccc21	none
Cc1ccc(-c2csc3ncn(-n4c(C)ccc4C)c(=O)c23)o1	Granule exo inh 56 | Granule exo CP1 inactive
NNC(=O)CC(=O)NC1(Cc2ccc(O)cc2)CCCCC1	none
COC(=O)c1ccc(CN(C)S(=O)(=O)c2cccs2)cc1	none
Cc1ccc2nc3c(cc(C(=O)NCCc4ccccc4)c(=N)n3CCCN3CCOCC3)c(=O)n2c1	Granule exo inh 80.2 | Granule exo CP1 inactive
O=CNc1cc(-c2ccsc2)cn2c(-c3ccccc3)cnc12	Granule exo inh 71 (no result: GRK2 aptamer HTS, B2AR ag, PP1 inh) | Granule exo CP1 82
CCOc1cc(CNCCO)cc(Br)c1OCc1ccc(Cl)cc1	Granule exo inh 63.3 | Granule exo CP1 inactive
Nc1c(C(=O)c2ccc(Cl)cc2)sc2nsc(SCCN3CCOCC3)c12	none
Cc1cc2nc(-c3ccco3)c(Cc3ccccc3C(F)(F)F)n2c(C)c1Br	Granule exo inh 84.8, NadD inh 41.5 (no result: GRK2 aptamer HTS, B2AR ag, PP1 inh) | NadD conf inactive | Granule exo CP1 inactive
CCOc1ccc(C(=O)Nc2sc3c(c2C(=O)OC)CC(C)(C)NC3(C)C)cc1	none
CC(C)n1c(SCC(=O)c2ccc3c(c2)OCCO3)nc2c1c(=O)n(C)c(=O)n2C	none (no result: Granule exo inh, B2AR ag, NadD inh)
CC1CC(C)(C)Nc2ccc(OC(=O)c3ccco3)cc21 (centres undefined)	Granule exo inh 82.2 | Granule exo CP1 inactive
CC(C)C(=O)N1CCC1(C)C(=O)NCc1ccc(C(C)(C)C)cc1 (centres undefined)	none (no result: GRK2 aptamer HTS, B2AR ag, PP1 inh)
CS(=O)(=O)N1N=C(c2ccco2)CC1c1ccc(Cl)cc1Cl (centres undefined)	none
CSc1ccccc1NC(=O)CN(C)C(=O)Cc1c[nH]c2ccccc12	none
C(=C\c1ccco1)/c1ccc2ccccc2n1	Granule exo inh 59.2, NadD inh 43.8 | NadD conf inactive | Granule exo CP1 inactive
CCc1ccccc1NC(=O)CN(c1ccc(OC)cc1OC)S(=O)(=O)c1ccccc1	Granule exo inh 70 | Granule exo CP1 inactive
Cc1ccc(-c2nnn(CC(=O)N(Cc3ccco3)C(C(=O)NC3CCCC3)c3cccs3)n2)o1 (centres undefined)	Granule exo inh 65.9 | Granule exo CP1 inactive
CCN(CC)CCCN(C(=O)c1ccc(Br)cc1)c1nc(-c2ccc(OC)cc2)cs1	Granule exo inh 62.7 | Granule exo CP1 inactive
CCOC(=O)CCNC(=O)N1CCCC(N(C)CCc2ccc(OC)c(OC)c2)C1 (centres undefined)	none
COc1ccc(F)cc1CN1CCN(c2ncnc3scc(-c4ccccc4)c23)CC1	Granule exo inh 70.0 | Granule exo CP1 inactive
COc1ccc(CCN(C)C(=O)CSc2ncnc3sccc23)cc1OC	Granule exo inh 77 | Granule exo CP1 inactive
Cc1cc(-c2ccccc2)nc2cc(C(=O)N(Cc3ccccc3)Cc3ccccc3)nn12	Granule exo inh 79.5 | Granule exo CP1 inactive
